# From the supplement of paper PMC3334620
# Over roughly 33,000 sequences, “E-score (-0.5 to 0.5)” has its median near -0.012; the highest 2% begin near 0.29. For the sample, the highest values were picked, then their nearest neighbours and some sequences at random.
# Biological target: T1, Ybr033w (UniProt P38073)
# T1 sequence: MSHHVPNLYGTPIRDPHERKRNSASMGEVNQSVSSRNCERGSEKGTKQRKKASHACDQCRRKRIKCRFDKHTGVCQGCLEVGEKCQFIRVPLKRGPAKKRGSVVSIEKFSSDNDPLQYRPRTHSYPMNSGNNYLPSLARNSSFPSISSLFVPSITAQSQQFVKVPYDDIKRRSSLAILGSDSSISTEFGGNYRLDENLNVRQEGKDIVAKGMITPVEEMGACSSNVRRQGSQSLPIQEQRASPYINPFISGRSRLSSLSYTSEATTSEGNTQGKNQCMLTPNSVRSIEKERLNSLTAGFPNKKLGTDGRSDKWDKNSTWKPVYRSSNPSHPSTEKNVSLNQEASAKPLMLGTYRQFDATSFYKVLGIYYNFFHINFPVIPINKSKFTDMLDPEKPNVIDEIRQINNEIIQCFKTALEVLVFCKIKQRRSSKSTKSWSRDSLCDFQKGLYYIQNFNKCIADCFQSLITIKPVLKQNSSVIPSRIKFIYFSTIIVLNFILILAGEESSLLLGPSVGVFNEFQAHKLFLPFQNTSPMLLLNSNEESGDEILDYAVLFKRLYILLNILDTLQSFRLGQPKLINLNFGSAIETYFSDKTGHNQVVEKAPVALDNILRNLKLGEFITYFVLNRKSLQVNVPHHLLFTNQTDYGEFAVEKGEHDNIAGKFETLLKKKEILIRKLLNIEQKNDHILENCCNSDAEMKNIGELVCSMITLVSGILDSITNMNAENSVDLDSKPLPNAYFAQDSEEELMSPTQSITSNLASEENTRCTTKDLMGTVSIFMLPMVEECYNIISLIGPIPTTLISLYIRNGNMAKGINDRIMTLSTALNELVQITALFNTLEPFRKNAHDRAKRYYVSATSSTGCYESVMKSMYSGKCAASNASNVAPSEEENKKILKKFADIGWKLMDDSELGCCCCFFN
# Assay: PBM E-score (8-mer binding enrichment) (E-score (-0.5 to 0.5)); higher = stronger / more preferred TF binding
# Details: protein concentration: 200 nM; construct: GST-full length
# Summary of the method: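 Yeast transcription factors, full-length or as DNA-binding domains, were expressed with a GST tag using PURExpress in vitro transcription/translation. At about 100-200 nM they were applied to universal all-10-mer Agilent arrays, double-stranded by primer extension on fresh or once-stripped slides. Fluorescent anti-GST detected bound protein, and masliner normalised the scans. E-scores for ungapped eight-base words, pooled with reverse complements, came from the Universal PBM Analysis Suite.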
row,Sequence,PBM E-score
1,ATTTACAC,0.00495
2,ATAATCCC,0.189
3,GGATCTAA,-0.0711
4,GTTTTCCA,0.215
5,GATTATCA,0.19
6,GTCTGAGA,-0.163
7,ACGGTGGC,-0.095
8,AAGATAAC,0.0702
9,CGATGCGC,0.0464
10,CGGAGAAG,-0.166
11,ATTAAACA,0.312
12,CTACAAAG,0.0965
13,GAAAACAA,0.115
14,ATTAAAGA,0.327
15,AGGTGAGC,-0.172
16,CGGACAAA,0.297
17,TCGGGAAA,0.253
18,AAATATAG,0.305
19,AGGTCTGC,-0.104
20,GCGATACA,0.0586
21,ATACCTAA,0.316
22,AATAGTGG,0.0387
23,ACATGATC,0.122
24,GGAACAAA,0.45
25,AGATAAAA,0.286

row,Sequence,PBM E-score
1,ACTTATAA,0.305
2,CACTAATA,0.0444
3,ACAATGCC,-0.0228
4,CGTCTGTA,-0.11
5,ACAACCAC,0.0628
6,CAAGAACA,0.0281
7,CATGTTCC,0.0191
8,ACTTATGA,0.171
9,ACTAGTCG,-0.166
10,GCCCATCA,-0.178
11,AAGAATAT,0.149
12,AAATTCCC,0.0364
13,TTAGTAAA,0.301
14,AAACTTAC,0.168
15,AGTTAGAA,0.0705
16,ATTCTCCA,0.175
17,CCGATTTA,0.183
18,AAATCGGC,-0.158
19,AACGGTGT,-0.113
20,ATATTTCC,0.349
21,AATATTTG,0.232
22,CCCTTTCA,-0.19
23,ATTAAGCA,-0.0125
24,TATGGCAA,-0.151
25,GTCTTTGA,-0.0431

row,Sequence,PBM E-score
1,AAATAAGA,0.16
2,ACAAAAAC,0.243
3,ATATTAAC,0.301
4,ATGATCCC,0.244
5,ATTATAAT,0.205
6,AGTAATAG,0.218
7,AATAATCA,0.234
8,ATTAACTC,0.291
9,AGATTCTA,0.106
10,AAATATTT,0.357
11,ACCACGAG,0.0793
12,ATTAATTC,0.291
13,GAAACTTA,0.332
14,GGCAGCCA,-0.0547
15,GTTTATTA,0.276
16,TCAAAACA,0.298
17,CCGGAACG,-0.0381
18,TATCTCAA,0.32
19,ACCTGAAC,-0.219
20,ATGACAAC,0.111
21,ACATGTTG,0.244
22,GTACCCAC,-0.116
23,AGAATTCC,0.0767
24,CCCGAGGC,-0.329
25,AACAATAA,0.258

row,Sequence,PBM E-score
1,ACAAATTA,0.328
2,GCTTATGA,-0.0277
3,ATATATTC,0.326
4,TATGTTAA,0.238
5,ATGCCATG,-0.0545
6,ACGAAAAT,0.259
7,TGACTAAA,0.0305
8,AAAATAGA,0.332
9,ACTAACGG,-0.0153
10,AGTCTGTC,-0.0266
11,AATAAATG,0.194
12,AATTGTAC,0.337
13,CCGGGCAG,-0.122
14,GCGGATTA,0.285
15,ATATTCTG,0.157
16,AAATTTCC,0.258
17,CGAATTCA,-0.00151
18,TCCCCTAA,-0.208
19,ACTATTGA,0.243
20,CCGAATAC,0.105
21,CATATTAA,0.347
22,ATATAAAA,0.242
23,AAATATAT,0.339
24,GACACTAC,-0.0871
25,CTGGAAAC,-0.0702

row,Sequence,PBM E-score
1,AAAATAAA,0.319
2,CTGTTCCA,0.0353
3,AATAGTAG,0.201
4,CAAATCCA,0.0838
5,CAGGCTGC,-0.118
6,AATAAACT,0.221
7,CATATAAG,0.114
8,ATAAATCC,0.324
9,CACTTTTC,0.255
10,TGATCAAA,0.076
11,AATAACAC,0.222
12,GTCCGGAA,0.19
13,GATCGAGC,-0.00942
14,GATAAATC,0.304
15,AAAAACCG,0.134
16,GCCTTTCC,-0.254
17,CGGAAGAA,0.462
18,ACCAAGTC,0.139
19,ATTAACTG,0.333
20,CACTTGGG,-0.0516
21,ATCTTCCA,0.249
22,CCAGGTAG,-0.0963
23,ACAAGTAT,0.249
24,AAGGAAAA,0.398
25,AAGCTTAC,0.0655

row,Sequence,PBM E-score
1,ATCTTCTC,0.0573
2,CTGATTTA,0.156
3,ACATTATC,0.219
4,CATACCCG,-0.165
5,AAAAAATA,0.278
6,TTAACGAA,0.296
7,CCTTGGGA,0.021
8,CATGGTGA,0.137
9,AGGAAATA,0.298
10,TGGATCCA,-0.0233
11,AATCTATA,0.297
12,GGTAAATA,0.225
13,AGCAATAG,0.0737
14,GATCTAGA,0.0239
15,AAATGATG,0.248
16,GGGTAAGA,-0.154
17,GTGGTAGA,-0.158
18,TGATACCA,0.092
19,AATTTCTC,0.299
20,GACTCTAC,-0.261
21,CCGCTAAA,-0.117
22,GATGATCC,0.4
23,GAAGGCCC,-0.223
24,CGCTCTAA,-0.0524
25,AAAATAGT,0.225

row,Sequence,PBM E-score
1,GATAATCA,0.236
2,AGAACAAC,0.0473
3,ATAATAGA,0.223
4,ATGATTAA,0.231
5,GCAATTTA,0.307
6,CAAGAGGC,-0.144
7,CAATGAAG,0.0396
8,GAAAAAGC,0.239
9,ATTCGCCG,0.0215
10,TGCTACCA,-0.0533
11,CAAGTTAG,0.0992
12,GAGGAAAA,0.199
13,CCAATTTA,0.203
14,GACACATC,-0.11
15,CTTAGAAA,0.138
16,CTTTAATA,0.227
17,ACGTATAC,0.181
18,ACGAACAT,0.151
19,AAGAAAAT,0.331
20,ATAGGTTC,0.143
21,ACATTAAA,0.225
22,AATATTGC,0.223
23,ATTTAGGC,0.117
24,CAAAGCTC,-0.212
